# An excerpt weighted towards active compounds, which were near 3.6% of everything screened.
# PMP22 txn prim = modulators of PMP22 gene transcription in S16 Schwann cells; actives 2% (n = 43,000); Potency, µM (top dose mostly 57.5 µM), inactives show top-dose activity change, negative = inhibition, most hits filed as inhibitors; AID 1508649; S16 Pmp22-F2sN Schwann cells, FLuc/NLuc coincidence luminescence, 24 h; active = clear falling dose curves in both reporters; inconclusive = both reporters move, but less clearly or upward; inactive = either reporter flat; the % is the NLuc reporter signal; note: potency is the fitted concentration of half-maximal effect; % is set by controls: 0 for no effect and ±100 for the full control effect
#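 Rat S16 Pmp22-F2sN cells, 500-1,000/well in phenol red-free DMEM + 10% FBS, compound-treated 24 h (37C, 5% CO2). Luminescence: FLuc read, Stop&Glo added, NLuc read.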
# SKOV3 invasion = blocks SKOV3ip1 adhesion and invasion in omental model; SKOV3ip1-GFP adhesion/invasion on 3D omental model, fluorescence; Potency, µM (highest dose often 45.8 µM), for inactives: at the top dose activity change, negative = inhibition, hits mostly inhibitors; actives 0.1% (n = 46,000); AID 1963576;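 note: potency is the fitted concentration of half-maximal effect; plate controls were DMSO wells for no effect and tomatine positive control wells for full effect; nearly all actives have a fitted effect of over 65% in size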
#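 A 3D layer of primary human omental fibroblasts, mesothelial cells, fibronectin and collagen I, grown 48 hr, received SKOV3ip1-GFP cells in serum-free medium plus compounds at 0.36-46 umol/L. After 2 hr RT and 16 hr 37 C, fixed adherent GFP cells were counted; normalized to DMSO and tomatine.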
# mTORC1 inh = mTORC1 pathway inhibition measured by phospho-rpS6. Tsc2-/- p53-/- MEF, phospho-rpS6 immunofluorescence/PI, 24 h. Potency, µM (doses to about 38.3 µM), without a hit: top-dose activity change, negative = inhibition, most hits filed as inhibitors. actives 0.78% (n = 44,000);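 note: potency is the fitted concentration of half-maximal effect; plate controls were DMSO for no effect and rapamycin for full effect; nearly all actives have a fitted effect of over 50% in size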
#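 Read-out: phospho-S6 Alexa-488 intensity over PI intensity per well, scored as % active cells using thresholds from rapamycin (7.5 nM) and DMSO controls. Tsc2-/-, p53-/- MEFs exposed to compound for 24 h; PI cell count recorded as viability.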
# NTMT1 inhibitor = NTMT1 methyltransferase inhibition. NTMT1 MTase-Glo SAH luminescence, purified enzyme. Potency, µM (highest dose often 114 µM), for the others: top-dose activity change, negative = inhibition, hits mostly inhibitors. actives 2.5% (n = 59,000). AID 1645870;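 note: potency is the fitted concentration of half-maximal effect; plate controls were DMSO vehicle for no effect and no enzyme for full effect; nearly all actives have a fitted effect of over 65% in size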
# GALC G270D up = raises human GALC G270D mutant activity in cells. 145M-Twi-hGALC-G270D cells (Twitcher mouse brain line with human GALC G270D), HMU-beta-Gal fluorescence, 48 h. Potency, µM (series often up to 57.5 µM), most hits filed as activators. actives 0.1% (n = 45,000). AID 1159614; note: potency is the fitted concentration of half-maximal effect; 0% is about no effect; nearly all actives have a fitted effect of over 65% in size
# Target sequence (P54803 whole entry G286D): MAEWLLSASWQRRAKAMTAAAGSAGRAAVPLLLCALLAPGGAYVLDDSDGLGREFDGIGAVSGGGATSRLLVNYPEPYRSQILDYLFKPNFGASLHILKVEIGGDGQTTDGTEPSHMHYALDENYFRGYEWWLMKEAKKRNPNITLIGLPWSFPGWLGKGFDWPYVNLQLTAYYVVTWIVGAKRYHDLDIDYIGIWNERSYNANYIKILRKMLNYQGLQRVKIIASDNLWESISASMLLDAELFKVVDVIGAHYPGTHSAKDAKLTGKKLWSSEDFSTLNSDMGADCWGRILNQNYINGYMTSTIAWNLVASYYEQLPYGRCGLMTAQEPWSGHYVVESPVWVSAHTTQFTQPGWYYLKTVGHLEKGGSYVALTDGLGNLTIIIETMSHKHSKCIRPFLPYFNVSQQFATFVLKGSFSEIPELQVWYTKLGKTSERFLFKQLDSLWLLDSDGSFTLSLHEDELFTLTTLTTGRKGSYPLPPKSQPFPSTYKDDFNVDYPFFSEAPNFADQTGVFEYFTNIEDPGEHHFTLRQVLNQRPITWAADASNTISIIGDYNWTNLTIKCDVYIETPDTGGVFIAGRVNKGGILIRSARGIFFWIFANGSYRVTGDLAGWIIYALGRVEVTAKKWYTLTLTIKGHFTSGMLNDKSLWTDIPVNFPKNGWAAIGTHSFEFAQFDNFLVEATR
#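 Live 145M-Twi cells (Twitcher mouse brain-derived, GALC-null) stably expressing human GALC-G270D, with a wild-type GALC line, were compound-treated. Residual GALC activity was then read as fluorescence from 0.1 mM final HMU-β-gal at pH 5.2; higher signal means activation.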
# S16 viability = cytotoxicity in S16 Pmp22-F2sN Schwann cells; S16 Pmp22-F2sN Schwann cells (luciferase reporters placed in the Pmp22 gene) viability, CellTiter-Glo, 24 h; Potency, µM (titrated, usually from 57.5 µM), without a hit: at the highest dose activity change, negative = cytotoxicity, hits mostly cytotoxic; actives 0.48% (n = 43,000); AID 1508642; note: potency is the fitted concentration of half-maximal effect; % is set by controls: 0 for no effect and ±100 for the full control effect; nearly all actives have a fitted effect of over 65% in size
#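 Rat S16 Schwann reporter line, 24 h treatment with library compounds delivered at 23 nL per well. Cell viability by CellTiter-Glo luminescence.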
# NLuc saturating = NanoLuc enzyme inhibition artifact for PMP22 screen | shares compounds with PMP22 txn prim | Secreted NLuc enzyme (filtered S16 cell medium), Nano-Glo luminescence | Potency, µM (titrated, usually from 57.5 µM), inactives show at the highest dose activity change, negative = inhibition, hits mostly inhibitors | actives 4% (n = 690) | AID 1508638; note: potency is the fitted concentration of half-maximal effect; % is set by controls: 0 for no effect and ±100 for the full control effect
# NLuc Km counter = NanoLuc inhibition at Km substrate, PMP22 artifact check; shares compounds with PMP22 txn prim; secreted NLuc enzyme, coelenterazine luminescence, Km conditions; Potency, µM (doses to about 57.5 µM), for the others: at the highest dose activity change, negative = inhibition, most hits filed as inhibitors; actives 5% (n = 690); note: potency is the fitted concentration of half-maximal effect; % is set by controls: 0 for no effect and ±100 for the full control effect
# FLuc counter = inhibits firefly luciferase, PMP22 counter-screen; shares compounds with PMP22 txn prim; Potency, µM (series often up to 57.5 µM), for the others: top-dose activity, negative = inhibition, hits mostly inhibitors; purified P. pyralis FLuc, luminescence, 10 min; AID 1508640; 690 tested, under 10 active; note: % of control where 0% means no effect
# S16 viab conf = S16 Schwann cell cytotoxicity, confirmatory | shares compounds with PMP22 txn prim | S16 Schwann cells viability, CellTiter-Glo ATP luminescence, 24 h | Potency, µM (series often up to 57.5 µM), for inactives: at the top dose activity change, negative = viability loss, most hits filed as cytotoxic | actives 7% (n = 690) | AID 1508641; note: potency is the fitted concentration of half-maximal effect; % is set by controls: 0 for no effect and ±100 for the full control effect
# PMP22 txn conf = PMP22 transcription modulation, confirmatory; Potency, µM (top dose mostly 57.5 µM), for inactives: at the highest dose activity change, negative = inhibition, usual class: inhibitors; S16 Schwann cells Pmp22-F2sN, dual luciferase, 24 h; actives 22% (n = 690); shares compounds with PMP22 txn prim; AID 1508646; active = clear falling dose curves in both reporters; inconclusive = both reporters move, but less clearly or upward; inactive = either reporter flat; the % is the FLuc reporter signal; note: potency is the fitted concentration of half-maximal effect
# PMP22 prot conf = confirmation of modulators of rat PMP22 protein expression. shares compounds with PMP22 txn prim. S16 Schwann cells Pmp22-HiBiT, luminescence, 48 h. Potency, µM (doses to about 27.9 µM), inactives show at the top dose activity change, negative = inhibition, most hits filed as inhibitors. 95 tested, under 10 active
# Target sequence (P25094 whole entry, looked up): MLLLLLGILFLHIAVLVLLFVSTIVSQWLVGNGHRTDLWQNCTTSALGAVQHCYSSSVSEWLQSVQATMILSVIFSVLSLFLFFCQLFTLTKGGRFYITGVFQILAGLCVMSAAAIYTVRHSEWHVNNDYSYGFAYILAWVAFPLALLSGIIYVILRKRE
# * hit, by the source's call; i = inactive; ? = inconclusive; nt = no result shown; [ ] = remark or other dose. Unless noted, calls come from the whole dose curve; as a rule, active = well fitted curve in the direction sought with a large enough effect; inconclusive = small, poorly fitted or top-dose-only effect, or another doubt; inactive = no such curve, though single readings can be large; an effect the other way counts as inactive or inconclusive.
SMILES,PMP22 txn prim,SKOV3 invasion,mTORC1 inh,NTMT1 inhibitor,GALC G270D up,S16 viability,NLuc saturating,NLuc Km counter,FLuc counter,S16 viab conf,PMP22 txn conf,others
COc1ccc(S(=O)(=O)NCC(c2cccs2)S(=O)(=O)c2ccc(C)cc2)cc1F (stereo not given),?,-6.6%,-0.8%,?,i,?,nt,nt,nt,nt,nt,
COc1cccc(CNc2ccc(S(=O)(=O)Nc3ccc4ccccc4c3)cc2)c1O,nt,nt,nt,15.5%[57.5 µM],nt,nt,nt,nt,nt,nt,nt,
CCOc1ccccc1Nc1sc(C(=O)c2ccc(Cl)cc2)c(N)c1C#N,15µM*,12.7%,-2.8%,7.2%,i,1.2%,-0.2%,3.9%,-2.5%,0.6%,-1.6%,
COc1ccc(CCC(=O)c2c(O)cc(O)cc2O[C@@H]2O[C@H](CO)[C@@H](O)[C@H](O)[C@H]2O)cc1,nt,nt,nt,19.0%[29.8 µM],nt,nt,nt,nt,nt,nt,nt,
CCCN1CCCc2cc(CN(CCCN3CCOCC3)C(=O)Nc3ccc(OCC)cc3)ccc21,?,2.3%,-13.1%,-6.2%,?,-3.0%,nt,nt,nt,nt,nt,
O=C(Nc1ccc(Cl)c(C(F)(F)F)c1)Nc1nnc(-c2cccnc2)s1,nt,nt,nt,-18.3%[57.5 µM],nt,nt,nt,nt,nt,nt,nt,
O=C(Nc1ccccc1C(F)(F)F)N1CCN(c2ccc3nnc(-c4ccc(F)cc4)n3n2)CC1,16µM*,-18.8%,-2.0%,?,i,-6.8%,-18.0%,-3.7%,-8.7%,-9.8%,?,
Cc1ccc2[nH]c(CSc3nnc(COc4ccccc4C)n3C)cc(=O)c2c1,13.4µM*,i,-14.2%,6.1%,i,?,?,?,-6.8%,?,-22.6%,
c1ccc(-c2cc(-c3ccccc3)c3c(n2)-c2ccccc2OC3)cc1,6.9%,i,1.0%,8.8%,i,23.6%,nt,nt,nt,nt,nt,
O=C(/C=C/c1ccc(F)cc1)Nc1cccc([S+](=O)([O-])Nc2ccccc2F)c1,nt,nt,nt,4.7%,nt,nt,nt,nt,nt,nt,nt,
COc1ccc(-n2c(SCC(=O)c3ccc(Cl)cc3)nc3c([nH]c4ccccc43)c2=O)cc1,-25.1%,i,2.3%,1.1%,i,12.8%,nt,nt,nt,nt,nt,
CC(=O)N1c2ccc(S(=O)(=O)NCC3CCC(C(=O)Nc4cc(C)ccc4C)CC3)cc2CC1C (stereo not given),?,-21.9%,-20.3%,3.4%,i,?,-15.5%,2.3%,4.0%,-24.3%,-47.2%,
O=C1COc2ccc(-c3cc(-c4ccc(F)cc4)c4c(n3)-c3ccccc3OC4)cc2N1,16.8µM*,i,1.5%,3.5%,i,24.4%,-4.7%,7.1%,5.7%,?,?,
On1ncc(C2CCNCC2)c1-c1cccc(-c2ccccc2)c1,nt,nt,nt,2.1%[57.5 µM],nt,nt,nt,nt,nt,nt,nt,
COc1cc(C(=O)NC(N)=Nc2ccc(C)c(NC(=O)c3ccc(-c4ccccc4)cc3)c2)cc(OC)c1OC,nt,nt,nt,17.6%,nt,nt,nt,nt,nt,nt,nt,
CCSc1ncc(Cl)c(C(=O)Nc2nnc(CC)s2)n1,-1.2%,-9.8%,3.4%,3.3%,i,-2.2%,nt,nt,nt,nt,nt,
Cc1c(C(=O)Nc2ccc(F)cc2)oc2ccc(S(=O)(=O)N3CCCCCC3)cc12,15.2µM*,-15.6%,-4.7%,-0.8%,i,-28.5%,-9.6%,-19.5%,0.8%,-7.9%,-35.1%,
COc1cccc(-c2cc(C(=O)Nc3cc(OC)c(OC)c(OC)c3)on2)c1,3.92µM*,?,-1.1%,-4.2%,i,?,?,10.9µM*,-13.4%,-5.9%,18.3µM*,
CCOCCCn1c(=N)c(C(=O)NCC2CCCO2)cc2c(=O)n3cccc(C)c3nc21 (stereo not given),16.3µM*,-1.8%,-4.7%,-0.3%,i,-6.7%,-5.4%,-1.7%,4.7%,2.6%,?,
O=C(Cc1ccc(Cl)c(Cl)c1)Nc1ccc([S+](=O)([O-])Nc2ccc([N+](=O)[O-])cc2)cc1,nt,nt,nt,-5.2%[57.5 µM],nt,nt,nt,nt,nt,nt,nt,
CC(C)Oc1ccc(C(=O)NC(CNC(=O)CN(C)C)Cc2ccc(-c3cn4cccc(C(C)O)c4n3)cc2)cc1Cl (stereo not given),nt,nt,nt,0.8%[57.5 µM],nt,nt,nt,nt,nt,nt,nt,
Cc1ccc(NC(=O)c2oc3ccc(S(=O)(=O)N4CCCCC4)cc3c2C)cc1C,-26.5%,0.6%,3.3%,-5.2%,i,-5.2%,nt,nt,nt,nt,nt,
Cc1ccc(NS(=O)(=O)c2cc3c(cc2-c2ccco2)NC(=O)CO3)cc1C,nt,nt,nt,-3.1%,nt,nt,nt,nt,nt,nt,nt,
Cc1cc(NC(=O)C2CCCN(S(=O)(=O)c3cccc4nonc34)C2)ccc1Br (stereo not given),17.8µM*,i,3.5%,-9.0%,i,?,-0.9%,2.8%,3.1%,-12.5%,17.2µM*,PMP22 prot conf=30.3%
COc1ccc(C2(CNC(=O)c3ccc(NC(=O)c4ccco4)cc3)CCOCC2)cc1,nt,nt,nt,4.4%[57.5 µM],nt,nt,nt,nt,nt,nt,nt,
Cc1ccccc1OCc1nnc(SCc2cc(=O)c3cc(F)ccc3[nH]2)n1C,?,-2.2%,0.6%,-2.5%,i,-27.2%,nt,nt,nt,nt,nt,

# Assay outcomes: PubChem, National Center for Advancing Translational Sciences (NCATS)
